# From PubChem
# TDP1 cell noCPT – qHTS for Inhibitors of human tyrosyl-DNA phosphodiesterase 1 (TDP1): qHTS in cells in absence of CPT. DT40 Tdp1-/- hTDP1 cells, no CPT, ATP luminescence, 48 h. Potency, µM (highest dose often 46.2 µM), inactives show top-dose activity change, negative = growth inhibition, actives largely listed as inhibitors. actives 15% (n = 420,000); further: nearly all actives have a fitted effect of over 55% in size
#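 A cellular qHTS used chicken DT40 cells lacking endogenous Tdp1 but carrying stably transfected human TDP1. Compounds were applied without camptothecin, and cell growth kinetics were judged by ATP-dependent luminescence after ≥48 hr.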
# DT40 TDP1 CPT – DT40-hTDP1 cell growth loss with CPT; chicken DT40 Tdp1-/-;hTDP1 cells + 20 nM CPT, ATP luminescence, 48 h; Potency, µM (series often up to 46.2 µM), inactives show at the top dose activity change, negative = growth inhibition, most hits filed as inhibitors; actives 12% (n = 420,000); AID 686979; further: nearly all actives have a fitted effect of over 55% in size
#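 Chicken DT40 Tdp1-/- cells stably complemented with human TDP1 were seeded at 400 cells/well in medium containing 20 nM camptothecin, exposed to pin-transferred compounds, and grown at 37 °C for at least 48 hr. Viability was read as ATP luminescence.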
# RORgamma inh – inhibitors of mouse ROR gamma transcriptional activity; actives 5.4% (n = 310,000); Drosophila S2 Gal4-RORgamma UAS-luciferase reporter, 20 h; Potency, µM (highest dose often 53.6 µM), for inactives: at the highest dose activity change, negative = inhibition, hits mostly inhibitors; P51450; AID 2551; further: nearly all actives have a fitted effect of over 60% in size
#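 Luciferase reporter read in Schneider cells carrying Gal4-RORγ (mouse) and UAS-Photinus luciferase; cells given compound 1 h before 700 uM copper sulfate induction, then incubated 20 h at ambient temperature.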
# ELG1 DNA repair – inhibitors of ELG1-dependent DNA repair in HEK293T cells; actives 2.3% (n = 330,000); Potency, µM (doses to about 46.1 µM), for the others: at the highest dose activity change, negative = inhibition, hits mostly inhibitors; AID 504467; HEK293T ELG1-luciferase reporter, luminescence, 16 h; DNA damage induced by 5-fluorouridine; further: nearly all actives have a fitted effect of over 55% in size
#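 Reporter activity after DNA damage by 5-fluorouridine is monitored. Compound-treated cells incubate 16 hr at 37 °C, then ONE-Glo is added for 30 min before luminescence reading.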
# VP16 counter – counter-screen for ROR gamma inhibitors: Gal4-VP16 reporter. Drosophila S2 Gal4-VP16 UAS-luciferase, luminescence, 20 h. Potency, µM (series often up to 53.6 µM), without a hit: at the top dose activity, negative = inhibition, hits mostly inhibitors. actives 3.5% (n = 310,000). AID 2546;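 further: Gal4-VP16 expression switched on by copper sulfate through the metallothionein promoter; nearly all actives have a fitted effect of over 50% in size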
# 12-LOX inh – inhibitors of human 12S-lipoxygenase ALOX12. P18054. purified 12hLO, xylenol orange hydroperoxide absorbance. Potency, µM (series often up to 108 µM), without a hit: at the top dose activity change, negative = inhibition, most hits filed as inhibitors. actives 1.1% (n = 580,000). AID 1671190
# Target sequence (P18054 whole entry, looked up): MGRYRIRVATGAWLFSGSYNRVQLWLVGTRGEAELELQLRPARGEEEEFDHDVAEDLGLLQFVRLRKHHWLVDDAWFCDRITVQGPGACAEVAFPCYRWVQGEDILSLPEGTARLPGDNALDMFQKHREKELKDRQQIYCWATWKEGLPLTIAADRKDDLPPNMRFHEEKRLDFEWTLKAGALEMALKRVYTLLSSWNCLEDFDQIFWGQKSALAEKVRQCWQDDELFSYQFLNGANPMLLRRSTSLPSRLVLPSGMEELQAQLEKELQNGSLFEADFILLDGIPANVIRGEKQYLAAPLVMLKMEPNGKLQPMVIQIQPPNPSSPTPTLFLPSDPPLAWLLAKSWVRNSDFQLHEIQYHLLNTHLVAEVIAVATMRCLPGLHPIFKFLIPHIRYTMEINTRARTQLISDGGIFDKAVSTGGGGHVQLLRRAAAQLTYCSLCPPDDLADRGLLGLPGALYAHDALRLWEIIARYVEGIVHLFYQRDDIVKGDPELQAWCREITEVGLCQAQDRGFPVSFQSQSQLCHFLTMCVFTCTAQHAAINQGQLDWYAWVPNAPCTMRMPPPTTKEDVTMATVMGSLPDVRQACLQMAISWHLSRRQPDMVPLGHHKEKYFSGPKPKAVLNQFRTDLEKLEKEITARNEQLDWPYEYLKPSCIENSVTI
#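 Hydroperoxide product was detected by ferrous iron/xylenol orange as the 573 to 405 nm absorbance ratio. Arachidonic acid at 40 uM (final) was turned over for 30 min at room temperature by 150 nM human 12hLO, pH 7.0 Hepes buffer, after 15 min compound preincubation.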
# Active calls of the source: *; ? = inconclusive; nt = not tested or not shown; [ ] = another dose, or the depositor's remark. Only some compounds are listed: those with a hit (about 15% of all), similar ones and a draw of the others. The call rests on the fitted dose curve; in most records, active means well fitted curve in the direction sought with a large enough effect; inconclusive means small, poorly fitted or top-dose-only effect, or another doubt; inactive means no such curve, though single readings can be large; an effect the other way counts as inactive or inconclusive. On the % scale 0 is the no-effect control and ±100 the full control effect; potency means the concentration at half of the fitted maximal effect.
SMILES,TDP1 cell noCPT,DT40 TDP1 CPT,RORgamma inh,ELG1 DNA repair,VP16 counter,12-LOX inh
O=C(c1ccco1)N1CCN(Cc2csc(-c3ccccc3Cl)n2)CC1,21µM*,?,16%,?,-19%,?
O=C1CCSC2(C(=O)N(Cc3ccc(F)cc3)c3ccccc32)N1c1ccc(F)c(F)c1 (centres undefined),10µM*,7.3µM*,nt,nt,nt,?
Cc1cc(C(=O)CSc2ncnc3ccccc23)c(C)n1CC(F)(F)F,nt,nt,nt,nt,nt,-28%
O=C(Nc1cc(C(F)(F)F)ccc1Cl)c1cnn(-c2ccccc2)c1-n1cccc1,23µM*,23µM*,nt,nt,nt,-13%
COCCCNCc1ccco1,nt,nt,nt,nt,nt,47%
COc1ccc(C(=O)N2CCCCCCNC(=O)[C@@H]3CCCC[C@@H]32)c(OC)n1,nt,nt,nt,nt,nt,21%
O=C(c1ccc(CC2CCN(C(=O)c3nccc4ccccc34)CC2)cc1)N1CCOCC1,nt,nt,nt,nt,nt,23%
CCCC(=O)Oc1ccc2c(=O)c(Oc3cc(C)cc(C)c3)c(C(F)(F)F)oc2c1,nt,nt,nt,nt,nt,-15%
Cc1ccn2c(Nc3ccc4c(c3)OCCO4)c(-c3ccccc3O)nc2c1,?,?,nt,nt,nt,-25%
Cc1cnc(C)n1C1CCN(C(=O)CCn2cccn2)CC1,nt,nt,nt,nt,nt,69%
O=C(NC1CCCCCC1)c1cccc(Oc2ccccc2)c1,nt,nt,nt,nt,nt,3%
Cc1cccc(C)c1NC(=O)CSCc1cnn(-c2ccccc2)c1-n1cccc1,10µM*,10µM*,nt,nt,nt,?
CCC1(C)Cc2c(sc3nnn(CC(=O)Nc4ccccc4)c(=O)c23)CO1 (centres undefined),-15%,-16%,9%,?,-5%,-8%
COc1ccc2[nH]c3c(c2c1)CCN1C(=O)N([C@@H](C)C(=O)NCC2CCCO2)C(=O)[C@]31C (some centres undefined),-8%,-5%,-6%,-16%,0%,3%
O=C(C1CCN(S(=O)(=O)c2cccc3nonc23)CC1)N1CCN(c2ccccc2F)CC1,?,?,nt,nt,nt,-24%
Cc1ccc2c(c1)c1c(n2CC(O)Cn2nc(C)c(Br)c2C)CCCC1 (centres undefined),16µM*,?,13%,-20%,?,-20%
CC(=O)c1c(C(C)=O)c(C)n(NC(=O)c2ccc(Cl)cc2)c1C,2%,?,-39%,4%,-8%,-16%
COc1ccccc1-c1ccc2c(c1)C(C)(Cc1ccc(Cl)c(Cl)c1)C(=O)N2 (centres undefined),?,21µM*,nt,nt,nt,-25%
COCCN1C(=O)[C@H]2CN(C(=O)c3ccncc3)C[C@H]2C1=O,nt,nt,nt,nt,nt,38%
O=c1oc(-c2ccccc2)nc2c1C1(CCCCC1)Cc1ccccc1-2,-13%,-3%,-25%,1%,-1%,-1%
CCOc1cccc(C(=O)NC(=S)Nc2ccc(Cl)cc2C(=O)O)c1,?,?,7.1µM*,11%,3.5µM*,?
CCOCCCNc1nc2c(c(=O)n(C)c(=O)n2C)n1CCCc1ccccc1,21µM*,16µM*,-11%[10 µM],?,-20%,-23%
CCN(CC)c1ccc(/C=C/c2ccc3ccccc3n2)cc1,0.16µM*,0.16µM*,nt,nt,nt,nt
Cc1ccc2nc(-c3c[nH]c4ccccc34)c(Nc3ccc(F)cc3)n2c1,18µM*,15µM*,nt,nt,nt,?
COC(=O)C1=CN(c2ccc3c(c2)OCO3)C(N)=C(C#N)C1c1ccccc1 (centres undefined),5.8µM*,5.2µM*,nt,nt,nt,?
SMILES,TDP1 cell noCPT,DT40 TDP1 CPT,RORgamma inh,ELG1 DNA repair,VP16 counter,12-LOX inh
CC(=O)NC(c1ccc(C)cc1)c1cc(Cl)c2cccnc2c1O (centres undefined),4.1µM*,5.2µM*,1.1µM*,?,0.63µM*,?
CC(=O)Nc1ccc(O)cc1[N+](=O)[O-],-18%,6%,7%,17%,3%,0%
O=C(C[C@@H]1C[C@H]2O[C@H](CNC3CCOCC3)[C@@H](O)[C@H]2O1)N1CCOCC1,nt,nt,nt,nt,nt,7%[176 µM]
CCc1cc2c(N=Nc3c(O)[nH]c4ccccc34)ncnc2s1,21µM*,18µM*,-5%[10 µM],9%,-8%,29%
CC1(c2ccccc2)NC(=O)N(Cc2ncc(-c3ccccc3)o2)C1=O (centres undefined),nt,nt,nt,nt,nt,18%
COc1cc2c(cc1OC)C(C[C@H]1CN(C(=O)Nc3ccc(Cl)cc3)CC[C@H]1CC(=O)O)=NCC2,nt,nt,nt,nt,nt,11%
O=C1c2ccccc2C(c2nnnn2-c2ccc3c(c2)OCCO3)N1CCc1ccc(O)cc1 (centres undefined),?,?,nt,nt,nt,-7%
COCCN(Cc1cccs1)S(=O)(=O)c1cc(-c2cc(C)no2)ccc1C,21µM*,?,nt,nt,nt,-24%
COc1ccc(OCC(=O)N2CCN(c3cccc(Cl)c3)CC2)cc1,?,?,9%,?,13%,14%
Cc1cc(C)nc(SC(C(=O)c2ccccc2)c2ccccc2)n1 (centres undefined),nt,nt,nt,nt,nt,-7%
O=C(CSc1n[nH]c(-c2ccccc2)n1)N1CCN(c2ccc(F)cc2)CC1,23µM*,?,nt,nt,nt,?
Cc1noc([C@@H]2CC(F)(F)CN2C(=O)c2ccoc2C)n1,nt,nt,nt,nt,nt,18%
Cc1ccc(-c2cc3onc(-c4ccccc4)c3c(=O)n2C)cc1,?,?,nt,?,nt,0%
CCN(CC)c1nc(-c2ccccc2)nc2ccccc12,?,15µM*,-4%,?,3%,0%
c1ccc(COc2ncnc3c2ncn3CCCNCCN2CCOCC2)cc1,4%,33%,nt,nt,nt,16%
Cc1ccc(C(O)(C(=O)NNc2ccccn2)c2ccc(C)cc2)cc1,-27%,2%,10µM*,-2%,?,6%
O=C1/C(=C/c2cccnc2)SC(=S)N1c1ccc(F)cc1,-14%,?,11µM*,10%,-11%,-23%
Clc1ccc2c(NCc3ccccn3)ccnc2c1,-13%,?,-1%,-15%,-1%,0%
Brc1ccc(CNCCCSc2nnnn2-c2ccccc2)cc1,16µM*,?,nt,nt,nt,?
Cc1cc(N2C(=O)[C@@H]3[C@H](C2=O)[C@@H]2C[C@H]3C(Br)C2Br)no1 (some centres undefined),-9%,2%,-16%,-4%,1%,-3%
COc1cccc(-c2ccc(NC(=O)C3CCCN(Cc4cc(C(C)C)n[nH]4)C3)cc2)c1 (centres undefined),nt,nt,nt,nt,nt,14%
C/C(=C\C(=O)c1ccccc1)Nc1ccc(O)cc1,?,-26%,?,?,13%,-17%
CCCCN(CC)S(=O)(=O)c1ccc(C(=O)Nc2nnc(COC)o2)cc1,?,?,1.3µM*,-19%,3.2µM*,nt
CCOc1ccc(NC(=O)c2oc3ccccc3c2NC(=O)C(C)Oc2ccccc2)cc1 (centres undefined),21µM*,?,nt,nt,nt,-27%
